Measurements: PubChem BioAssay (NCATS)
Inconclusive results are not listed. Unmarked numbers belong to inactive results. Activity calls are given as the source filed them. The call rests on the fitted dose curve.

Experiment: Cytotoxicity counterscreen for inhibitors of SARS-CoV-2 cell entry (AID 1645845); further: nearly all actives have a fitted effect of over 50% in size
Conditions: cell viability (SARS-CoV-2 entry assay cells); series mostly up to 57.1 µM; activity change, negative = cytotoxicity: at the top concentration
How it was run: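 Counterscreen run in the same HEK293-ACE2 line as the pseudotyped-particle entry assay, without particles. Viability after 48 h at 37 C was read as ATP luminescence, scaled between cell-containing and cell-free wells.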
On the % scale 0 is the no-effect control and ±100 the full control effect.

Row | SMILES | activity change, negative = cytotoxicity | outcome
1 | O=[N+]([O-])c1ccc(/C=C/c2cccc(CO)n2)o1 | -10.1% | –
2 | CCC(C)C(NC(=O)C(Cc1ccc(O)cc1)NC(=O)C(NC(=O)C(CCCN=C(N)N)NC(=O)C(N)CC(=O)O)C(C)C)C(=O)NC(Cc1cnc[nH]1)C(=O)N1CCCC1C(=O)NC(Cc1ccccc1)C(=O)O (configuration not stated) | -3.11% | –
3 | OC[C@H]1O[C@@H](O)[C@H](O)[C@@H](O)[C@@H]1O | -0.077% | –
4 | CC(Cc1ccc2c(c1)OCO2)NCC(O)c1ccc(O)c(O)c1 (configuration not stated) | – | inactive
5 | OC[C@H]1O[C@@H](OC[C@H]2O[C@@H](O[C@@H]3[C@@H](O)[C@H](O)O[C@H](CO)[C@H]3O)[C@H](O)[C@@H](O[C@@H]3O[C@H](CO)[C@@H](O)[C@H](O)[C@H]3O)[C@@H]2O)[C@H](O)[C@@H](O)[C@@H]1O | – | inactive
6 | CC1=CC(O)CC(C)(C)C1/C=C/C(C)=C/C=C/C(C)=C/C=C/C=C(C)/C=C/C=C(C)/C=C/C1=C(C)CC(O)CC1(C)C (configuration not stated) | 1.7% | –
7 | O=C(N[C@H]1CCS[C@H]2CCC[C@@H](C(=O)O)N2C1=O)[C@@H](S)Cc1ccccc1 | -1.71% | –
8 | CC1(C)S[C@@H]2[C@H](NC(=O)C(C(=O)O)c3ccsc3)C(=O)N2[C@H]1C(=O)O (some centres not stated) | 0.746% | –
9 | CO/N=C(\C(=O)N[C@@H]1C(=O)N2C(C(=O)O)=C(CSc3nnnn3C)CS[C@H]12)c1csc(N)n1 | – | inactive
10 | ClCC1CO1 (configuration not stated) (tested in a mixture with another compound) | – | inactive
11 | CNC(C)[C@@H](O)c1ccc(O)cc1 (some centres not stated) | – | inactive
12 | CCCCCCCCCCCCCCCCCCCCCC(=O)Nc1ccn([C@@H]2O[C@H](CO)[C@@H](O)[C@@H]2O)c(=O)n1 | -11.2% [at 27.1 µM] | –
